Test results published in PubChem BioAssay AID1817 (Sanford-Burnham Center for Chemical Genomics, 2009).
“And” between values parts separate entries of the source, which are not always exact repeats. Equal values may be shown once. Out of some 290,000 compounds screened, about 50 (0.02%) were called active.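 The calls were made as follows: active = displacement of at least 50% at 20 µM, with a fluorescence ratio check between 0.3 and a set limit; inactive = the rest.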 The full list was thinned out, with actives kept by preference. Potency and affinity values are given separately.

Target: E3 ubiquitin-protein ligase SIAH1 (Homo sapiens) (UniProt Q8IUQ4)
Sequence (Q8IUQ4 whole entry, looked up): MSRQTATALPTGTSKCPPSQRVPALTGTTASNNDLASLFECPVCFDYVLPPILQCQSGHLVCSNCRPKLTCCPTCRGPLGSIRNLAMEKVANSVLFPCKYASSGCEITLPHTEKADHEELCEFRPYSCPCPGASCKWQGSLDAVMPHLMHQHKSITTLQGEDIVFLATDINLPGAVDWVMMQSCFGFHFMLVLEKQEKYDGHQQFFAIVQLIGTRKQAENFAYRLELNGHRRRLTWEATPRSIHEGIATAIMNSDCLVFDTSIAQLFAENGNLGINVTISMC
Experiment: blockers of Siah-1 interaction with plectin peptide – biochemical, fluorescence polarization, rhodamine-plectin, uHTS, primary screen (AID 1817);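 also: plate controls were Siah plus tracer with DMSO for no effect and tracer alone without Siah for full effect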
Conditions: Siah-1 / rhodamine-plectin peptide fluorescence polarization; at 20 µM; active compounds read high

Row | SMILES | displacement
1 | CCCOc1ccc(C(=O)CCC(=O)OCC(=O)Nc2cc(C)on2)cc1 | -2.7% (inactive)
2 | CC(C)CC(c1nnnn1C(C)C)N1CCN(c2cccc(Cl)c2)CC1 (stereo not drawn) | -5.9% (inactive)
3 | COc1cc(OC)c(OC)cc1CN1CCCC(C(=O)c2sccc2C)C1 (stereo not drawn) | -6.6% (inactive)
4 | O=C(COC(=O)c1ccc2c(c1[N+](=O)[O-])C(=O)c1ccccc1C2=O)NC1CC1 | 76.3% (active)
5 | O=c1ccc2cc(S(=O)(=O)N3CCN(c4ccc(Cl)cc4)CC3)ccc2o1 | -0.9% (inactive)
6 | CCCN1C(=O)/C(=C/c2c(NCCCOCC)nc3c(C)cccn3c2=O)SC1=S | -2.4% (inactive)
7 | CC(C)(C)c1ccc(C(CC(=O)O)NC(=O)Cc2ccccc2)cc1 (stereo not drawn) | 1.2% (inactive)
8 | C=CCc1cccc2cc(C(=O)Nc3ccc(F)cc3)c(=O)oc12 | 5.1% (inactive)
9 | O=C(NC1CCCC1)c1ccc(COc2ccccc2Br)o1 | 2.7% (inactive)
10 | CCCn1c(=O)c(C(=O)NCc2ccncc2)c(O)c2ccccc21 | 8.4% (inactive)
11 | Cc1oc2c(C)c3oc(=O)c(CC(=O)N[C@@H](CC(C)C)C(=O)N[C@@H](Cc4ccccc4)C(=O)O)c(C)c3cc2c1C | 30.3% (inactive)
12 | O=[N+]([O-])c1cc(Cc2ccccc2)cc(C=Nc2ccc(N3CCOCC3)cc2)c1O | 50% (active)
13 | Cc1ccc(NC(=O)Nc2cnccn2)cc1 | -0.7% (inactive)
14 | N#Cc1ccc(NC(=O)CNc2cc(S(=O)(=O)N3CCOCC3)ccc2NCC2CCCO2)cc1 (stereo not drawn) | -0.4% (inactive)
15 | O=S(=O)(c1ccc(Cl)cc1)N1CCN(C2CCN(Cc3ccccc3)CC2)CC1 | 3% (inactive)
16 | O=C(Nc1ccc(S(=O)(=O)N2CCOCC2)cc1)c1ccc(S(=O)(=O)N2CCOCC2)cc1 | -5.8% (inactive)
17 | O=c1cc2oc3cc(O)c(O)cc3c(-c3ccccc3O)c-2cc1O | 83.3% (active)
18 | COc1cc([N+](=O)[O-])ccc1NC(=S)Nc1cccc(C(=O)O)c1 | -2.6% (inactive)
19 | CC(=O)Nc1ccc(N=Cc2c(O)ccc3ccccc23)cc1 | -0.3% (inactive)
20 | O=C(COC(=O)c1ccc2c(c1Cl)C(=O)c1ccccc1C2=O)NC1CC1 | -3.3% (inactive)

Row | SMILES | displacement
21 | CCO/C=C1/C(=O)N(Cc2ccccc2)C(=O)c2ccccc21 | 55.6% (active)
22 | CCn1c(SC(C)C(=O)O)nnc1-c1cccnc1 (stereo not drawn) | -1.4% (inactive)
23 | CCN(CC)CCOC(=O)c1ccc(N/C=C(/C#N)c2nc(-c3ccc4c(c3)OCO4)cs2)cc1 | 2.3% (inactive)
24 | O=C(CSCc1nc2scc(-c3cccs3)c2c(=O)[nH]1)Nc1ccccn1 | -4.4% (inactive)
25 | CCOC(=O)c1[nH]c2ccccc2c1NC(=O)c1ccc(S(=O)(=O)N2CCCCC2)cc1 | -3.4% (inactive)
26 | C[C@@H](C[C@@H](O)[C@H](O)C(C)(C)O)[C@@H]1CC[C@]2(C)C3=CC[C@H]4C(C)(C)C(=O)CC[C@]4(C)[C@H]3CC[C@@]12C | 2.8% (inactive)
27 | O=C(CNC(=O)c1ccccc1F)NC1CCN(Cc2ccccc2)CC1 | -3.7% (inactive)
28 | Cn1cc(NC(=O)OCc2ccc(Cl)cc2)c(C(F)(F)F)n1 | 1.5% (inactive)
29 | O=[N+]([O-])c1cc(Br)c(O)c(C=Nc2ccc(N3CCOCC3)cc2)c1 | 41.8% (inactive)
30 | C1CC2CN(c3nc4nonc4nc3N3CCSCC3)CCN2C1 (stereo not drawn) | 1.1% (inactive)
31 | COc1cccc(C(=O)N2CCN(Cc3ccccc3Br)CC2)c1 | 3.1% (inactive)
32 | CC1=C(C#N)c2nc(N)c(C#N)c(C)c2/C1=C\c1ccc(OCC(=O)O)c(Cl)c1 | 0% (inactive)
33 | Cc1cc(/C=C2\NC(=O)NC2=O)c(C)n1-c1ccc(N2CCOCC2)cc1 | -9.1% (inactive)
34 | Cc1cc(CN(C)C(=O)CC2C(=O)NCCN2Cc2ccc(-c3ccccc3)cc2)on1 (stereo not drawn) | -0.5% (inactive)
35 | O=C(O)Cn1c(=S)sc2ccccc21 | -2.4% (inactive)
36 | COc1ccccc1C(=O)Nc1ccnn1C1CCN(Cc2ccc3nonc3c2)CC1 | 7.2% (inactive)
37 | CN(c1ccccc1)c1ccc(/C=c2\s/c(=C(/C#N)C(=O)C(C)(C)C)n(Cc3ccco3)c2=O)cc1 | 102% (active)
38 | CC12CCC(C(=O)NCc3ccco3)(OC1=O)C2(C)C (stereo not drawn) | 1.5% (inactive)
39 | Oc1ccccc1/C=N/NC(=S)NC1CC2CC1C1C=CCC21 (stereo not drawn) | 2.4% (inactive)
40 | Cc1c2cc(O)c(=O)cc-2oc2cc(O)c(O)cc12 | 70.1% (inactive) and 99.1% (inactive)

Row | SMILES | displacement
41 | COc1cc(OC)c(-c2c3cc(O)c(=O)cc-3oc3cc(O)c(O)cc23)cc1OC | 48% (inactive)
42 | Cc1nn(C)c(Oc2cccc(C(F)(F)F)c2)c1C=O | -3.5% (inactive)
43 | O=C(O)CCNc1cc(N2CCN(C(=O)c3ccco3)CC2)c2noc3c2c1C(=O)c1ccccc1-3 | 63% (inactive)
44 | Cc1cccc(N2CCN(C(=O)c3ccc(NC(=O)C4CCCO4)cc3)CC2C)c1 (stereo not drawn) | 1.8% (inactive)
45 | COc1ccc(OCC(O)CNC(=O)c2ccccc2C(=O)O)cc1 (stereo not drawn) | 8.1% (inactive)
46 | Cc1ccc(N=Cc2sccc2C)cc1C | 1.9% (inactive)
47 | CCCCNC1=CC(=O)C(=O)c2ccccc21 | 60% (active)
48 | O=C1C=C(Nc2ccccc2)c2ccccc2C1=O | 45.4% (inactive)
49 | O=C(/C=C/c1ccc(OCCCF)cc1)NCc1ccc(Cl)cc1 | 33.7% (inactive)
50 | O=C(Nc1ccc(Br)cc1)c1ccc(N2C(=O)C3CC=C(Cl)CC3C2=O)cc1 (stereo not drawn) | -0.2% (inactive)
51 | Cc1cc(C)n2nnnc2c1C#N | 1.6% (inactive)
52 | Cc1cccc(C(=O)NC(C(=O)Nc2nc(-c3ccccn3)cs2)C(C)C)c1 (stereo not drawn) | -2.5% (inactive)
53 | COc1ccc(OC)c(-c2c3cc(O)c(=O)cc-3oc3cc(O)c(O)cc23)c1 | 58.5% (inactive)
54 | O=c1cc(-c2ccccc2)[nH]n1-c1ccc([N+](=O)[O-])cc1 | -0.2% (inactive)
55 | Cc1ccc(-n2ncc3c2CC(C)(C)CC3NC(=O)c2ccc[n+]([O-])c2)cc1 (stereo not drawn) | 4.8% (inactive)
56 | CC(=O)Nc1ccc(N=Cc2c(O)c3ccccc3oc2=O)cc1 | 1.2% (inactive)
57 | Cc1ccc(-n2nnc3c(=O)n(CC(=O)NCC4CCCO4)cnc32)cc1 (stereo not drawn) | -0.3% (inactive)
58 | COC(=O)C(C(=O)OC)C(c1ccccc1)C(C(=O)c1ccccc1)[N+](=O)[O-] (stereo not drawn) | 2% (inactive)
